Compounds without any hit were thinned out: in the full panel of roughly 83,000, 20% have a hit.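 A percent growth of 40 corresponds to 60% growth inhibition; 0 means no net growth; -100 means all cells died. Active threshold: below 10.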 Activity calls are given as the source filed them.

Some test systems named below: T-47D breast; MDA-MB-435 melanoma; SW-620 colon; MCF7 breast; HCT-116 colon; KM12 colon; BT-549 breast; HCC-2998 colon.
Holding throughout (experiment): NCI-60 one-dose screen, 48 h (100 = growth as untreated, 0 = no growth, -100 = all killed)
Common to all, as to details: 10 µM unless noted

With `OCCN1CCN(c2nc(Nc3ccc(-c4nc5ccccc5[nH]4)cc3)c3cn[nH]c3n2)CC1`, the growth in the test with T-47D breast was -68.4% (active); with MDA-MB-435 melanoma it was -89.9% (active); with SW-620 colon it was -85.4% (active); in the test on MCF7 breast, -74.4% (active); in the test on HCT-116 colon, -80.1% (active); in the test with KM12 colon it was -73.1% (active).

For `C(=C\c1nccc2c1[nH]c1ccccc12)/c1ccccc1`, the growth with T-47D breast was 29.8% (inactive); in the test with MDA-MB-435 melanoma it was -38.9% (active); in the test with SW-620 colon, 14.8% (inactive); in the test on MCF7 breast, 8.84% (active); with HCT-116 colon, 21.5% (inactive); in the test with KM12 colon, 15.6% (inactive).

For `Fc1ccc(CNc2cccc3[nH]c(C(F)(F)F)nc23)cc1`, the growth in the test on BT-549 breast was 99% (inactive); in the test on MDA-MB-435 melanoma, 95.7% (inactive); with SW-620 colon it was 94.6% (inactive); with MCF7 breast, 92.4% (inactive); in the test on HCT-116 colon it was 95.8% (inactive); with HCC-2998 colon, 119% (inactive). For the same compound, in the test on KM12 colon, the growth is 90.6% (inactive).

As to `C=C(C)C(=O)Nc1ccc(NC(C)C)cc1`, the growth in the test on T-47D breast was 100% (inactive); with MDA-MB-435 melanoma it was 117% (inactive); with SW-620 colon it was 105% (inactive); in the test with MCF7 breast, 146% (inactive); in the test with HCT-116 colon, 105% (inactive); in the test on KM12 colon, 109% (inactive).

With `COc1cccc2c1C(=O)c1c(O)c3c(c(O)c1C2=O)C[C@](O)(C(=O)CO)C[C@H]3O[C@@H]1C[C@@H](NC(=O)CCCN(C)C2(c3ccc(F)cc3)CC3CCC2C3)[C@H](O)[C@@H](C)O1` (stereo not given in full), the growth with T-47D breast is 81.2% (inactive); with MDA-MB-435 melanoma it was -88.3% (active); in the test on SW-620 colon, -78.5% (active); with MCF7 breast it was -59% (active); with HCT-116 colon it was -90.1% (active); in the test with KM12 colon, -77.8% (active).

For the compound `COc1cccc(-c2nc3sccn3c2-c2ccnc(NCCCNS(=O)(=O)c3c(Cl)cccc3Cl)c2)c1`, the growth with T-47D breast is 5.35% (active); in the test with SW-620 colon, 76.8% (inactive); with MCF7 breast, 65.8% (inactive); in the test with HCT-116 colon it was 52.6% (inactive); in the test on HCC-2998 colon, 84.8% (inactive); in the test on KM12 colon, 68.2% (inactive).

For `Cc1nc2ccccc2n1C(=O)C[C@@H]1NC(=S)NC1=O`, the growth was 96.7% (inactive) in the test with T-47D breast; 99.4% (inactive) in the test with SW-620 colon; 93.9% (inactive) with MCF7 breast; 92.5% (inactive) with HCT-116 colon; 102% (inactive) with HCC-2998 colon; 102% (inactive) with KM12 colon.

For the compound `N#Cc1cnn(-c2nc3c(Cl)cccc3s2)c1N`, the growth in the test with BT-549 breast is 90.4% (inactive); in the test on MDA-MB-435 melanoma, 87.1% (inactive); with SW-620 colon it was 94.7% (inactive); in the test with MCF7 breast, 68.1% (inactive); in the test with HCT-116 colon it was 61.7% (inactive); with HCC-2998 colon, 91.1% (inactive). For the same compound, the growth with KM12 colon was 88.7% (inactive).

Turning to `COc1ccc(-c2nc3ccc(-c4nc5ccc(N6CCN(c7ccc(F)cc7)CC6)cc5[nH]4)cc3[nH]2)cc1OC`, the growth in the test with T-47D breast is 43.8% (inactive); in the test with MDA-MB-435 melanoma, 90.1% (inactive); with SW-620 colon, 46.5% (inactive); with MCF7 breast it was 9.99% (active); with HCT-116 colon, 11.2% (inactive); in the test on HCC-2998 colon it was 95.1% (inactive). In the test on KM12 colon, the growth was 95% (inactive).

Turning to `COc1cc(-c2nc3ccccc3[nH]2)ccc1OCC(=O)N=Nc1c(O)[nH]c2ccc(Cl)cc12`, the growth in the test on T-47D breast was -52% (active); with SW-620 colon, -67.8% (active); in the test with MCF7 breast, -76.9% (active); with HCT-116 colon, -83.6% (active); with HCC-2998 colon, -62.9% (active); in the test on KM12 colon it was -87.2% (active).

Take `O=C1/C(=C/c2ccc(OCCCOc3ccc(Cl)cc3)cc2)N=C2SCCCN12`: the growth in the test with T-47D breast was 50.5% (inactive); in the test on MDA-MB-435 melanoma it was 93.2% (inactive); with SW-620 colon, 102% (inactive); in the test with MCF7 breast, 69.5% (inactive); with HCT-116 colon, 45.8% (inactive); in the test with KM12 colon, 70.8% (inactive).

As to `CC(=O)O[C@H]1[C@@H]2OC(=O)C(CSc3ccccc3)[C@@H]2C[C@H]2O[C@]2(C)CC/C=C(\C)CCC[C@@H]1C` (stereo not given in full), the growth with T-47D breast was 38.3% (inactive); in the test on MDA-MB-435 melanoma, 25.8% (inactive); in the test with SW-620 colon it was -20.7% (active); with MCF7 breast, 10.6% (inactive); in the test on HCT-116 colon it was -36.7% (active); with HCC-2998 colon, 80.7% (inactive). In the test on KM12 colon, the growth was 51.5% (inactive).

On to `COc1cc(-c2nc(C(=O)NCC(=O)NO)nn2-c2ccc(Cl)cc2)cc(OC)c1OC`, for which the growth was 88.2% (inactive) in the test with T-47D breast; 100% (inactive) in the test on MDA-MB-435 melanoma; 97.1% (inactive) with SW-620 colon; 92.2% (inactive) in the test with MCF7 breast; 101% (inactive) with HCT-116 colon; 95.9% (inactive) in the test with KM12 colon.

In the case of `CC(=O)O[C@H]1CC[C@]2(C)[C@H]3CC=C4[C@@H]5CC(C)(C)CC[C@]5(C(=O)NCCNCCN)CC[C@@]4(C)[C@]3(C)CC[C@H]2C1(C)C`, the growth in the test with T-47D breast is -46.5% (active); in the test with MDA-MB-435 melanoma, -55.5% (active); with SW-620 colon, -84.6% (active); with MCF7 breast, -90.7% (active); with HCT-116 colon, -91.2% (active); in the test on HCC-2998 colon it was -92.1% (active). The growth in the test on KM12 colon is 19.7% (inactive).

In the case of `CC(C)CSc1nc(N)nc2c1ncn2C1OC(CO)C(O)C1O` (stereo not given), the growth in the test with T-47D breast was 106% (inactive); with MDA-MB-435 melanoma, 91% (inactive); with SW-620 colon it was 94.4% (inactive); with MCF7 breast it was 99.5% (inactive); in the test with HCC-2998 colon, 102% (inactive); with KM12 colon, 96.7% (inactive).

With `CCN(CC)c1ccc(-c2cc(-c3cc(OC)c(OC)c(OC)c3)nc(N3CCOCC3)c2C#N)cc1`, the growth with T-47D breast is 22.2% (inactive); in the test with MDA-MB-435 melanoma, -27.5% (active); in the test on SW-620 colon it was 30.8% (inactive); in the test on MCF7 breast, 29.8% (inactive); in the test on HCT-116 colon it was 10.5% (inactive); in the test on HCC-2998 colon, 29.9% (inactive). The growth with KM12 colon was 27.1% (inactive).

In the case of `C=C1c2nc3ccccc3n2C=C(c2ccc(OC)cc2)N1Cc1ccccc1`, the growth in the test with T-47D breast is 59.9% (inactive); in the test with MDA-MB-435 melanoma, 95.1% (inactive); in the test on SW-620 colon it was 88.7% (inactive); in the test on MCF7 breast it was 86.3% (inactive); in the test with HCT-116 colon, 73.7% (inactive); in the test with HCC-2998 colon, 82.1% (inactive). Moreover, the growth in the test on KM12 colon is 98.5% (inactive).

`c1ccc(-c2cc3n4c(-c5ccccc5)nn(-c5ccccc5)c4cnc-3n2)cc1`: the growth with T-47D breast was 54.2% (inactive); with MDA-MB-435 melanoma it was 60.4% (inactive); with SW-620 colon, 52.2% (inactive); in the test on MCF7 breast it was 50.6% (inactive); with HCT-116 colon, 30.9% (inactive); with HCC-2998 colon, 83.9% (inactive). The growth with KM12 colon is 70.6% (inactive).

For the compound `CC/C=C\C[C@H](O)C/C=C1/C(=O)C=C[C@@]1(C)C/C=C\CCCC(=O)OC`, the growth with T-47D breast is 98.2% (inactive); in the test on MDA-MB-435 melanoma, 106% (inactive); in the test with SW-620 colon, 114% (inactive); in the test on MCF7 breast it was 92.8% (inactive); in the test with HCT-116 colon, 94% (inactive); with KM12 colon, 102% (inactive).

With `COc1cc(-c2nn(-c3ccc(C)cc3)cc2C(=O)O)ccc1O`, the growth in the test with T-47D breast is 89.5% (inactive); in the test on SW-620 colon it was 103% (inactive); in the test with MCF7 breast, 93.4% (inactive); in the test on HCT-116 colon it was 99.7% (inactive); with HCC-2998 colon, 92.5% (inactive); with KM12 colon it was 64.7% (inactive).

For the compound `Cn1ccnc1C(=O)/C=C/c1ccccc1`, the growth is 18.4% (inactive) in the test with T-47D breast; 10.8% (inactive) with MDA-MB-435 melanoma; 5.92% (active) with SW-620 colon; 2.27% (active) in the test on MCF7 breast; 9.05% (active) in the test with HCT-116 colon; -20.6% (active) in the test with KM12 colon.

As to `COc1ccc(C(=O)COc2ccc(/C=C3\COc4ccc(OC)cc4C3=O)cc2)cc1`, the growth was 84.9% (inactive) in the test with T-47D breast; 77.1% (inactive) in the test on MDA-MB-435 melanoma; 80.2% (inactive) in the test with SW-620 colon; 34.2% (inactive) in the test with MCF7 breast; 64% (inactive) in the test with HCT-116 colon; 68.4% (inactive) with KM12 colon.

For the compound `Clc1ccc2c(NCCNc3nc(N4CCOCC4)nc4ccccc34)ccnc2c1`, the growth in the test with T-47D breast is -15% (active); in the test on MDA-MB-435 melanoma, -8.79% (active); in the test on SW-620 colon, 11.2% (inactive); with MCF7 breast, 38.8% (inactive); in the test with HCT-116 colon, -7.53% (active); in the test with HCC-2998 colon it was 32.3% (inactive). Also, the growth with KM12 colon was 13.3% (inactive).

As for `O=C(/C=C/c1cc(CN2CCOCC2)c(O)c2ncccc12)c1cc(CN2CCOCC2)c(O)c2ncccc12`, the growth was 7.07% (active) with T-47D breast; 21% (inactive) in the test with MDA-MB-435 melanoma; 18.7% (inactive) in the test on SW-620 colon; 10% (inactive) with MCF7 breast; 21.7% (inactive) with HCT-116 colon; 37.2% (inactive) in the test on HCC-2998 colon. Besides, the growth in the test with KM12 colon was 21.7% (inactive).

As for `FC(F)(F)c1nc2c(NCc3ccc(-c4ccccc4)cc3)cccc2[nH]1`, the growth is 91.2% (inactive) in the test with BT-549 breast; 93.5% (inactive) in the test on MDA-MB-435 melanoma; 75.3% (inactive) with SW-620 colon; 87% (inactive) in the test with MCF7 breast; 74.1% (inactive) with HCT-116 colon; 107% (inactive) in the test on HCC-2998 colon. The growth with KM12 colon was 80.5% (inactive).

On to `COc1ccc2cc(-c3nn(-c4ccc(C(=O)O)cc4)cc3CO)ccc2c1`, for which the growth in the test on T-47D breast is 98.5% (inactive); in the test with MDA-MB-435 melanoma, 98.6% (inactive); in the test on SW-620 colon it was 107% (inactive); in the test with MCF7 breast, 91% (inactive); in the test with HCT-116 colon it was 91% (inactive); with HCC-2998 colon, 100% (inactive). Besides, the growth in the test on KM12 colon is 101% (inactive).

With `CC(=O)c1nc2ccccc2n1CC(=O)c1cccc(Cl)c1`, the growth in the test on T-47D breast was -11.3% (active); with SW-620 colon, 23% (inactive); in the test with MCF7 breast, 1.85% (active); in the test with HCT-116 colon, 5.82% (active); in the test with HCC-2998 colon it was 29.9% (inactive); with KM12 colon, 8.72% (active).

For `CC(C)(C)CC(C)(C)c1ccc(OCCOCC[N+](C)(C)Cc2ccccc2)cc1`, the growth with T-47D breast is -7.78% (active); in the test on SW-620 colon, -39.2% (active); with MCF7 breast, -80.4% (active); in the test on HCT-116 colon, -27.9% (active); in the test on HCC-2998 colon it was -32.5% (active); in the test on KM12 colon, -91.3% (active).

These data come from PubChem BioAssay (NCI).
